Sampled rows, rich in hits. Any-hit rate of the full collection: about 7.2%.
HCV inhibitor = qHTS Assay for Inhibitors of Hepatitis C Virus (HCV). AID 651820, 2012. actives 3.4% (n = 340,000). Huh7.5.1 HCVcc-Cre infection, luciferase reporter, 44 h. Potency, µM (highest dose often 41.8 µM), hits mostly inhibitors
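After 44 h co-culture of compound, cells and HCVcc-Cre (~0.5 moi), substrate is added for 15 min at room temperature and luciferase measured over 15 sec. Cells were seeded at 1,000/well and pre-cultured 4 h.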
Marburg entry inh = qHTS for inhibitors of binding or entry into cells for Marburg Virus; Potency, µM (series often up to 37.8 µM), usual class: inhibitors; Marburg virus pseudotyped entry inhibition, cell reporter; actives 1.8% (n = 300,000); calls by dose curve; tested in HEK293 cells
Sm TGR inh = qHTS Assay for the Inhibitors of Schistosoma Mansoni Peroxiredoxins. actives 3% (n = 360,000). AID 485364, 2010. Potency, µM (top dose mostly 114 µM), most hits filed as inhibitors. purified TGR, DTNB reduction, TNB absorbance 405 nm. Schistosoma mansoni thioredoxin glutathione reductase (TGR), Q962Y6; also: nearly all actives have a fitted effect of over 60% in size
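First, TGR (20 nM dispensed) and NADPH were mixed with compound. Second, a 15 min room-temperature incubation followed. Third, further NADPH and then DTNB were added to start the reaction. Finally, TNB absorbance was monitored kinetically.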
FMDV inh = High Throughput Screening for Foot and Mouth Disease Virus Antivirals. Potency, µM (doses to about 57.9 µM), usual class: inhibitors. actives 1.2% (n = 410,000). AID 1159524, 2015. FMDV antiviral cell-based qHTS; calls by dose curve; tested in HEK293T cells; also: read-out not given here; nearly all actives have a fitted effect of over 45% in size
LASV entry inh = qHTS for Inhibitors of binding or entry into cells for Lassa Virus; Potency, µM (highest dose often 37.9 µM), usual class: inhibitors; Lassa virus pseudotype entry inhibition, cell reporter; AID 540256, 2011; actives 1.2% (n = 300,000); calls by dose curve; tested in HEK293 cells; also: nearly all actives have a fitted effect of over 50% in size
RE007 growth inh = qHTS Assay for Inhibitors of the HIV-1 protein Vpr; S. pombe RE007 Vpr strain, BacTiter-Glo ATP luminescence, 24 h; Potency, µM (top dose mostly 92.2 µM), actives largely listed as inhibitors; actives 0.21% (n = 360,000); AID 651644, 2012; active = well fitted falling curve with a large enough effect; inconclusive = small, poorly fitted or top-dose-only effect; inactive = no such curve, though single readings can be large or run the other way; also: nearly all actives have a fitted effect of over 50% in size
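Fission yeast strain RE007, carrying one chromosomally integrated HIV-1 vpr copy, was seeded at OD 0.01 in PMG+AL medium with 23 nL pinned compound. After 24 h at 30 °C and 99% humidity, viability was read by BacTiter-Glo luminescence.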
Numbers stand for hits. Unless noted, calls follow the shape of the dose curve; as a rule, active = well fitted curve in the direction sought with a large enough effect; inconclusive = small, poorly fitted or top-dose-only effect, or another doubt; inactive = no such curve, though single readings can be large; an effect the other way counts as inactive or inconclusive.

Results for O=C1CC(Nc2ccc(N3CCOCC3)cc2)C(=O)N1c1ccccc1F (configuration not stated) ?
HCV inhibitor: inactive; Sm TGR inh: 39.8µM; FMDV inh: inactive; RE007 growth inh: inactive

How did N#Cc1c(NC(=O)CSc2ncn[nH]2)sc2c1CCCC2 do in these assays?
HCV inhibitor: inconclusive; Marburg entry inh: inconclusive; Sm TGR inh: inactive; FMDV inh: inconclusive; LASV entry inh: 2.31µM; RE007 growth inh: inactive

Results for CC(=O)N1c2c(cc(Br)cc2S(=O)(=O)NCc2ccccc2Cl)CC1C (configuration not stated) ?
Marburg entry inh: inactive; Sm TGR inh: inactive; FMDV inh: inactive; LASV entry inh: inactive

How did ClC1=C(Cl)C(Cl)=C(Cl)C1=C/C=C/c1ccccc1 do in these assays?
HCV inhibitor: 8.9µM; Sm TGR inh: 50µM; FMDV inh: inconclusive; RE007 growth inh: inactive

Results for O=C(C=Cc1ccc2c(c1)OCO2)c1ccc(F)cc1 ?
Marburg entry inh: inactive

How did C=CCn1c(-c2ccc(S(=O)(=O)N3CCOCC3)cc2)csc1=Nc1ccccc1 do in these assays?
HCV inhibitor: inactive; Marburg entry inh: inactive; Sm TGR inh: inactive; FMDV inh: inconclusive; LASV entry inh: inconclusive; RE007 growth inh: inactive

Results for COc1ccc(Cc2nc3ccc(C(=O)NCc4cc(C)no4)cc3o2)cc1OC ?
HCV inhibitor: inactive; Marburg entry inh: inactive; Sm TGR inh: inactive; FMDV inh: inconclusive; LASV entry inh: inactive; RE007 growth inh: inactive

How did CC(C)CC(=O)NC(Nc1ccc([N+](=O)[O-])cc1)C(Cl)(Cl)Cl (configuration not stated) do in these assays?
HCV inhibitor: inconclusive; Marburg entry inh: inconclusive; Sm TGR inh: inactive; FMDV inh: 31.6µM; LASV entry inh: inconclusive; RE007 growth inh: inactive

What do the screens show for `CCN1C(=O)[C@H]2[C@@H](c3ccc(-c4cccc(Cl)c4)c(OC)c3)N[C@@](Cc3ccccc3)(C(=O)OC)[C@H]2C1=O`?
HCV inhibitor: inactive; Sm TGR inh: 28µM; FMDV inh: inactive; RE007 growth inh: inactive

Results for CCn1cc(CNC(=O)c2ccc3nc(Cc4ccc(OC)cc4)oc3c2)cn1 ?
HCV inhibitor: 10µM; Marburg entry inh: inactive; Sm TGR inh: inactive; FMDV inh: inactive; LASV entry inh: inactive; RE007 growth inh: inactive

Results for COc1cccc([C@@H]2Oc3ccc(OC)cc3[C@H](O)[C@@H]2O)c1 ?
Marburg entry inh: inactive

Results for CCC(=O)N1N=C(c2cccs2)CC1c1ccc(OC)cc1 (configuration not stated) ?
HCV inhibitor: inconclusive; Sm TGR inh: inactive; FMDV inh: inactive; RE007 growth inh: inactive

Results for CC(C)(O)C#Cc1ccc(C(=O)N2CCCC(CNS(=O)(=O)c3cccs3)C2)o1 (configuration not stated) ?
HCV inhibitor: inactive; Sm TGR inh: 11.2µM; FMDV inh: inactive; RE007 growth inh: inactive

Results for c1ccc(Cc2noc(CN3CCCN(C4Cc5ccccc5C4)CC3)n2)cc1 ?
HCV inhibitor: inconclusive; Marburg entry inh: inconclusive; Sm TGR inh: 25µM; FMDV inh: inactive; LASV entry inh: inconclusive; RE007 growth inh: inactive

How did Oc1ccccc1/C=N/Nc1nn[nH]n1 do in these assays?
HCV inhibitor: inactive; Sm TGR inh: inactive; FMDV inh: inactive; RE007 growth inh: inactive

What do the screens show for `CNCCc1c[nH]c2ccc(O)cc12`?
HCV inhibitor: 3.16µM; Marburg entry inh: inconclusive; FMDV inh: inactive; LASV entry inh: inactive; RE007 growth inh: inactive

Results for Cc1cc(N2CCN(Cc3cn(C)nc3-c3cccc(Cl)c3)CC2)cc(C)n1 ?
HCV inhibitor: 7.1µM; Marburg entry inh: inconclusive; Sm TGR inh: inactive; FMDV inh: inactive; LASV entry inh: inconclusive; RE007 growth inh: inactive

What do the screens show for `O=C(Cn1c(=O)[nH]c2ccccc2c1=O)N1CCN(Cc2ccc3c(c2)OCO3)CC1`?
HCV inhibitor: inconclusive; Sm TGR inh: inactive; FMDV inh: inconclusive; RE007 growth inh: inactive

What do the screens show for `CC(C)CC(=O)NC(Nc1ccccc1F)C(Cl)(Cl)Cl` (configuration not stated)?
HCV inhibitor: inactive; Marburg entry inh: inactive; Sm TGR inh: inactive; FMDV inh: inactive; LASV entry inh: inactive; RE007 growth inh: inactive

Results for COc1ccc(C2CC(c3cccs3)=NN2C(=O)c2ccc(Br)o2)cc1 (configuration not stated) ?
HCV inhibitor: 10µM; Marburg entry inh: inconclusive; Sm TGR inh: inactive; FMDV inh: inactive; LASV entry inh: inactive; RE007 growth inh: inactive

How did CC(C)c1ccc(-c2noc(SCC(=O)N3CCCCC3C)n2)cc1 (configuration not stated) do in these assays?
Sm TGR inh: inactive; FMDV inh: inactive; LASV entry inh: inactive

What do the screens show for `O=C1CC(NNc2ccccc2)C(=O)N1c1ccc(N2CCCCC2)cc1` (configuration not stated)?
HCV inhibitor: inactive; Marburg entry inh: inactive; Sm TGR inh: 44.7µM; FMDV inh: inactive; LASV entry inh: inconclusive; RE007 growth inh: inactive

How did Cc1c(Cl)cccc1NC(=O)c1ncoc1-c1ccco1 do in these assays?
Sm TGR inh: inactive; FMDV inh: inactive; LASV entry inh: inconclusive

How did Cc1ccc(N/C(N)=N/c2nc(C)cc(N3CCCCC3)n2)c(C)c1 do in these assays?
HCV inhibitor: 2.8µM; Marburg entry inh: inconclusive; Sm TGR inh: inactive; FMDV inh: 16µM; LASV entry inh: inconclusive; RE007 growth inh: inactive

What do the screens show for `C/C(=N\Nc1nc(N)cc(Cl)n1)c1ccc(Cl)c(Cl)c1`?
HCV inhibitor: 11µM; Marburg entry inh: inactive; Sm TGR inh: inactive; FMDV inh: inactive; LASV entry inh: inactive; RE007 growth inh: inactive

What do the screens show for `CN1CCCN(Cc2nc(-c3cccc(C(F)(F)F)c3)no2)CC1`?
HCV inhibitor: inconclusive; Marburg entry inh: inactive; Sm TGR inh: 25µM; FMDV inh: inactive; LASV entry inh: inactive; RE007 growth inh: inactive

Results for COc1ccc2c(c1)CC(C(=O)NCc1ccc(F)cc1)CO2 (configuration not stated) ?
Sm TGR inh: inactive; FMDV inh: inactive; LASV entry inh: inactive

Results for Cc1cc(C)n(CCc2nc3c4ccccc4nc(N4CCN(c5ccccc5F)CC4)n3n2)n1 ?
Marburg entry inh: inactive; Sm TGR inh: inactive; FMDV inh: inactive

How did Cc1ccc(C)c(CN2C[C@H](Sc3nc4ccccc4[nH]3)C[C@H]2C(=O)N2CCCN(C)CC2)c1 do in these assays?
FMDV inh: inactive

Results for CCNCCC(CCC(C)C)c1ccc2c(c1)OCO2 (configuration not stated) ?
HCV inhibitor: inconclusive; Marburg entry inh: 8.9µM; Sm TGR inh: inactive; FMDV inh: inactive; LASV entry inh: inactive; RE007 growth inh: inactive

Results for Cc1ccc(C(=O)n2nc(C)c(S(=O)(=O)N3CCCCCC3)c2C)cc1C ?
Sm TGR inh: inactive; FMDV inh: inactive; LASV entry inh: inactive
